Measured values reported in PubChem BioAssay (EPA / NIEHS).
Inconclusive results are not listed. Activity calls are given as the source filed them. Rule for the calls: active = hit-call score of the fitted dose curve at least 0.9, where 1 is the maximum; inconclusive = response in the unintended direction; inactive = score below 0.9.

Assay: CCTE_Simmons_MITO_viability: CellTiter-Glo Viability Assessment for CCTE's HepG2 Seahorse XF Respirometric Screening Assay [post-hoc], Simmons Lab (AID 2284007);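 for AC50: cells exposed to chemical for 90 min before the ATP read; actives lower ATP signal relative to DMSO baseline meaning reduced viability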
Experimental: CCTE_Simmons_MITO is cell-based, respirometric assay using HepG2 cells and a Seahorse XF Analyzer to measure oxygen consumption rates over four temporal phases spanning a total of 72 minutes: pre-injection (pre-treatment), basal (following test compound injection), maximal (following FCCP uncoupler injection), and inhibited (following rotenone/antimycin A injection)CCTE_Simmons_MITO_viability is one of 4 assay components measured from the CCTE_Simmons_MITO assay. It is designed to make measurements of ATP content, a form of viability reporter, as detected with bioluminescence signals by Luciferase-coupled ATP quantitation technology. Data from the assay component CCTE_Simmons_MITO_viability was analyzed at the endpoint, CCTE_Simmons_MITO_viability, in the positive analysis fitting direction relative to DMSO as the negative control and baseline of activity. Using a type of viability reporter, measures of ATP content for loss-of-signal activity can be used to understand the viability. To generalize the intended target to other relatable targets, this assay endpoint is annotated to the cell cycle intended target family, where the subfamily is cytotoxicity.
Test chemicals were administered as a titrated series of 7 concentrations from 125 nM up to 100 uM [final] for 90 minutes prior to single endpoint detection. Three biological replicates of technical singles were run for every chemical concentration tested. Dimethylsulfoxide [DMSO] was used as the vehicle control. Dichlone [DCNQ] was used as the positive control and was administered as a titrated series of 8 concentrations from 10 nM up to 100 uM [final].

Structure (SMILES)	AC50	outcome
CC[C@H](c1ccc(O)cc1)[C@@H](CC)c1ccc(O)cc1	12.6 µM (active)	
NC(=O)N1C(=O)C(C(=O)c2cc(Cl)cs2)c2cc(F)c(Cl)cc21 (configuration not stated)	2.3 µM (active)	
Nc1cccc2c(N)cccc12		inactive
CCc1nn(C2CCCCC2)c2cc(C3(C#N)CCC(C(=O)O)CC3)ccc12 (configuration not stated)		inactive
CCCOC(=O)c1ccc(O)cc1		inactive
O=C(O)Cc1cc(I)c(Oc2cc(I)c(O)c(I)c2)c(I)c1		inactive
Oc1cc2ccccc2c2ccccc12	6.92 µM (active)	
NC(=O)N(O)[C@@H]1C=C[C@H](Oc2cccc(Oc3ccc(F)cc3)c2)C1		inactive
O=[N+]([O-])c1ccc(O)cc1		inactive
CCCCCCCCCCCCN1CCCC1=O		inactive
Cc1cc(CCN2CCN(c3nsc4ccccc34)CC2)cc2c1NC(=O)CC2(C)C	9.34 µM (active)	
OC1CCC(C2CCCCC2)CC1 (configuration not stated)		inactive
